Screening data: PubChem, National Center for Advancing Translational Sciences (NCATS)
Sm TGR block: S. mansoni TGR enzyme inhibition | Q962Y6 | purified TGR, DTNB reduction, TNB absorbance 405 nm | Potency, µM (series often up to 114 µM), inactives show at the top dose activity change, negative = inhibition, actives largely listed as inhibitors | 360,000 tested, 3% active; note: potency is the fitted concentration of half-maximal effect; % is set by controls: 0 for no effect and ±100 for the full control effect; nearly all actives have a fitted effect of over 60% in size
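Kinetic colorimetric format: TGR-catalysed, NADPH-driven DTNB reduction monitored via TNB absorbance. Enzyme dispensed at 20 nM; compound exposure 15 min at room temperature before reaction start.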
LmPK inh: LmPK (Leishmania mexicana) enzyme inhibition | Q27686 | purified LmPK, Kinase-Glo ATP luminescence, 1 h | 290,000 tested, 0.37% active | Potency, µM (titrated, usually from 57.5 µM), for the others: top-dose activity change, negative = inhibition, most hits filed as inhibitors; note: potency is the fitted concentration of half-maximal effect; % is set by controls: 0 for no effect and ±100 for the full control effect
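0.1 nM LmPK, 0.5 mM PEP, 0.1 mM ADP; 50 mM imidazole pH 7.2, 7 mM MgCl2, 50 mM KCl; 1 h RT. Kinase-Glo luminescence readout, normalized to no-enzyme (full inhibition) and uninhibited wells.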
Giardia FBPA inh: inhibitors of Giardia lamblia fructose-1,6-bisphosphate aldolase | 290,000 tested, 0.71% active | purified Giardia FBPA | Potency, µM (series often up to 59.6 µM), for inactives: at the highest dose activity, negative = inhibition, usual class: inhibitors; note: potency is the fitted concentration of half-maximal effect; % is set by controls: 0 for no effect and ±100 for the full control effect; nearly all actives have a fitted effect of over 55% in size
Target sequence (A8B2U2 whole entry, looked up): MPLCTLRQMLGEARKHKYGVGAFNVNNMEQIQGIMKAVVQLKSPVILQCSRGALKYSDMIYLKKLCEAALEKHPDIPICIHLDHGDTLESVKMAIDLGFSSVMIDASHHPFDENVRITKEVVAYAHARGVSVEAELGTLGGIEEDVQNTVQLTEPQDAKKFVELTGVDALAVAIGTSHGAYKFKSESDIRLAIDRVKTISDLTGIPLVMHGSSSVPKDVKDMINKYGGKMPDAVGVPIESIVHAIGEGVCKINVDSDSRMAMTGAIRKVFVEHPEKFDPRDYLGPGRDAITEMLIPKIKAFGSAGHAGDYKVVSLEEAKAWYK
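40 nM FBPA preincubated 10 min at RT with compound (up to 57.5 uM final), then substrate plus GAPDH/TPI/NAD/arsenate coupling and diaphorase/resazurin added. Fluorescence read after 20 min at RT, 525/598 nm.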
TbPYK inhibitor: blocks Trypanosoma brucei pyruvate kinase; Q57TT1; TbPYK enzyme, Kinase-Glo Plus ATP luminescence, 45 min; Potency, µM (titrated, usually from 76.8 µM), for inactives: at the top dose activity, negative = inhibition, usual class: inhibitors; 410,000 tested, 0.12% active; AID 624173; note: potency is the fitted concentration of half-maximal effect; % is set by controls: 0 for no effect and ±100 for the full control effect; nearly all actives have a fitted effect of over 50% in size
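Assay buffer: 50 mM TEA pH 7.2, 100 mM KCl, 10 mM MgCl2, 0.05% BSA, 0.01% Tween-20. Pyruvate kinase from T. brucei plus substrate met compound, then ADP (130 uM final). Luminescence was read post 45 min RT.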
Shiga inhibitor: inhibitors of Shiga toxin in Vero cells. Vero cells, Shiga toxin protein synthesis inhibition reporter. inhibition, % at 38.7 µM. 290,000 tested, 9.2% active. AID 2315; in the data active = inhibition mostly above about 28%, no sharp cut-off; inactive = mostly below about 43%; note: 0% is about no effect
CHX counter: counter-screen hit for Shiga toxin inhibitors, cycloheximide; 300,000 tested, 12% active; max response, %; cell reporter, cycloheximide protein synthesis inhibition counterscreen; in the data active = max response mostly above about 13%, no sharp cut-off; inactive = mostly below about 14%; note: read at 38.3 µM for the half of the compounds with a filed dose; 0% is about no effect
An asterisk follows results filed as active. The sample as a whole holds a higher share of hits than the screen did. Unless noted, calls come from the whole dose curve; as a rule, active = well fitted curve in the direction sought with a large enough effect; inconclusive = small, poorly fitted or top-dose-only effect, or another doubt; inactive = no such curve, though single readings can be large; an effect the other way counts as inactive or inconclusive.

Results for CC(OC(=O)c1ccc([N+](=O)[O-])o1)C(=O)Nc1nc(-c2ccc(F)c(F)c2)cs1 (configuration not stated) ?
Sm TGR block: -26%; TbPYK inhibitor: 1%

How did COC(=O)c1ccc(C(=O)OC)c(NC(=O)/C=C/C(=O)O)c1 do in these assays?
Sm TGR block: 10µM*; LmPK inh: 13%; Giardia FBPA inh: -2%; TbPYK inhibitor: -7%; Shiga inhibitor: 31; CHX counter: 11*

Results for Cc1ccnc(NC(=O)c2cc3cc(F)ccc3s2)c1 ?
Sm TGR block: -2%; LmPK inh: 0%; Giardia FBPA inh: 3%; TbPYK inhibitor: 0%; Shiga inhibitor: 83*; CHX counter: 45*

Results for COc1cc2c(cc1NC(=S)Nc1cccc3ccccc13)oc1ccccc12 ?
Sm TGR block: -3%; LmPK inh: 6%; Giardia FBPA inh: -26%; TbPYK inhibitor: -9%; Shiga inhibitor: 103*; CHX counter: 35*

What do the screens show for `CC(=O)c1cccc(NC(=S)N2CCN(c3ccccn3)CC2)c1`?
Sm TGR block: -8%; LmPK inh: 7%; Giardia FBPA inh: -18%; TbPYK inhibitor: -9%; Shiga inhibitor: 3; CHX counter: 10

What do the screens show for `S=C(Nc1ccc2c(c1)OCCO2)Nc1ccc2c(c1)OCO2`?
Sm TGR block: -12%; LmPK inh: -2%; Giardia FBPA inh: -22%; TbPYK inhibitor: -2%; Shiga inhibitor: 120*; CHX counter: 57*

What do the screens show for `COc1cccc(NC(=O)CSc2nc(-c3ccccc3Cl)nc3c2Cc2c(CO)cnc(C)c2O3)c1`?
Sm TGR block: inconclusive; TbPYK inhibitor: -1%

What do the screens show for `Cc1ccc(C(C)CCN2CCC(n3nccc3NC(=O)c3ccccc3)CC2)o1` (configuration not stated)?
Sm TGR block: 35µM*; LmPK inh: -6%; Giardia FBPA inh: -1%; TbPYK inhibitor: -18%; Shiga inhibitor: 20; CHX counter: -3

How did CCOc1ccc(-c2nc(C#N)c(NCc3ccc4c(c3)OCO4)o2)cc1 do in these assays?
Sm TGR block: -5%; LmPK inh: 4%; Giardia FBPA inh: 5%; TbPYK inhibitor: 2%; Shiga inhibitor: 2; CHX counter: 20

Results for CCOC(=O)c1c(-c2ccc(C)cc2)csc1NC(=O)c1cc(=O)c2ccc(C)cc2o1 ?
Sm TGR block: 0%; TbPYK inhibitor: 1%

What do the screens show for `COCCCNC(=O)Cn1nnc(-c2ccc(NC(=O)c3ccccc3F)cc2)n1`?
Sm TGR block: 0%; LmPK inh: 3%; Giardia FBPA inh: -6%; TbPYK inhibitor: -1%; Shiga inhibitor: 48*; CHX counter: 26*

How did O=C(O)c1cc(N=Nc2c(O)ccc3ccccc23)cc(C(=O)O)c1 do in these assays?
Sm TGR block: -33%; LmPK inh: inconclusive; Giardia FBPA inh: -17%; TbPYK inhibitor: 13µM*; Shiga inhibitor: -1; CHX counter: 8

How did C/C(=N\N1CCN(c2ccccc2)CC1)c1ccco1 do in these assays?
Sm TGR block: 2%; LmPK inh: 1%; Giardia FBPA inh: 5%; TbPYK inhibitor: 7%; Shiga inhibitor: active; CHX counter: 28*

How did Cc1nc2c(ccc3nc(NC(=O)c4ccc(S(=O)(=O)N(C)C)cc4)sc32)s1 do in these assays?
Sm TGR block: -22%; LmPK inh: 5%; Giardia FBPA inh: 2%; TbPYK inhibitor: 5%; Shiga inhibitor: 2; CHX counter: 2

How did O=S(=O)(Nc1nc(-c2ccco2)c(-c2ccco2)s1)c1ccc(F)cc1F do in these assays?
TbPYK inhibitor: -13%

What do the screens show for `CCCCC(=O)Nc1cc(-c2cn3cccnc3n2)ccc1C`?
Sm TGR block: -2%; TbPYK inhibitor: 5%

Results for O=C(Cc1ccccc1F)Nc1ccc(SC(F)F)cc1 ?
Sm TGR block: 5%; LmPK inh: -5%; Giardia FBPA inh: -12%; TbPYK inhibitor: -6%; Shiga inhibitor: 57*; CHX counter: 91*

Results for CCN1CCN(c2cc(-c3ccc(F)cc3)c3c(n2)CCCCCC3)CC1 ?
TbPYK inhibitor: -6%

How did Cn1nccc1C(=O)NC1CC(C)(C)Cc2c1cnn2-c1ccc(F)cc1 (configuration not stated) do in these assays?
Sm TGR block: 2%; LmPK inh: -4%; Giardia FBPA inh: 3%; TbPYK inhibitor: -3%; Shiga inhibitor: 28; CHX counter: 0

Results for CC(C)CCOc1ccc(N)cc1 ?
Giardia FBPA inh: -27%; Shiga inhibitor: 24*; CHX counter: 12*

What do the screens show for `O=C(N=C1SC2CS(=O)(=O)CC2N1c1ccccc1)C1CCCCC1` (configuration not stated)?
Sm TGR block: -6%; LmPK inh: 1%; Giardia FBPA inh: 5%; TbPYK inhibitor: 1%; Shiga inhibitor: -6; CHX counter: 9

What do the screens show for `COC(C#CCCN(C)C)(c1ccccc1)c1ccccc1`?
Sm TGR block: 28µM*; LmPK inh: 5%; Giardia FBPA inh: -13%; TbPYK inhibitor: -2%; Shiga inhibitor: -7; CHX counter: -3

Results for Cc1ccc(NC(=O)c2ccc3ccccc3n2)cc1S(=O)(=O)N(C)C ?
Sm TGR block: -3%; LmPK inh: 2%; Giardia FBPA inh: -14%; TbPYK inhibitor: -4%; Shiga inhibitor: 79*; CHX counter: 27*

How did CC(C)(C)C1CCc2sc(C(=O)NNC(=O)CCl)cc2C1 (configuration not stated) do in these assays?
Sm TGR block: 11µM*; LmPK inh: 4%; Giardia FBPA inh: 9%; TbPYK inhibitor: -1%; Shiga inhibitor: 109*; CHX counter: 59*

How did Cc1nc(N)nc(Nc2ccc(Cl)cc2)c1Br do in these assays?
Sm TGR block: 6%; LmPK inh: 3%; Giardia FBPA inh: -13%; TbPYK inhibitor: -4%; Shiga inhibitor: 43*; CHX counter: 34*

What do the screens show for `O=C(C1CCN(S(=O)(=O)c2cccs2)CC1)N1CCCCC1`?
Sm TGR block: 1%; LmPK inh: -8%; TbPYK inhibitor: 1%; Shiga inhibitor: 37*; CHX counter: 35*

Results for CC(C)c1nc(N2CCN(C(=O)c3ccco3)CC2)c(C#N)c2c1COC(C)(C)C2 ?
Sm TGR block: -13%; LmPK inh: 6%; Giardia FBPA inh: -14%; TbPYK inhibitor: 3%; Shiga inhibitor: 6; CHX counter: -2

How did CCCCOCCOc1nc(-c2ccc(C(=O)O)c(F)c2)sc1C do in these assays?
TbPYK inhibitor: 0%
